Inconclusive results are not listed. Unmarked numbers belong to inactive results. Calls follow the shape of the dose curve; as a rule, active = well fitted cell-killing curve with a large enough effect; inconclusive = small, poorly fitted or top-dose-only effect, or effect the other way; inactive = flat fitted curve, though single readings scatter.
Tested on: CASKI
Assay: Primary qHTS to identify gynecologic anti-cancer compounds using libraries of approved drugs and bioactive compounds (AID 1345084); also: nearly all actives have a fitted effect of over 55% in size
Conditions: Gynecologic cancer cell panel viability, ATPlite luminescence, 48 h; series mostly up to 57.5 µM; activity change, negative = cytotoxicity: at the top concentration
How it was run: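 Five-concentration response, 48 h; readout is ATP-driven luciferase luminescence.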
% is scaled to controls: 0 for no effect and ±100 for the full control effect.

Compound | activity change, negative = cytotoxicity
Nc1nonc1C(=Nc1ccc(F)c(Cl)c1)NO | -4.96%
C=C(C(=O)OC)C1CCC2(C)C(O[C@@H]3O[C@H](CO)[C@@H](O)[C@H](O)[C@H]3O)CC(=O)C(C)C2C1O (stereo partly drawn) | 0.563% [at 25.3 µM]
COC(=O)[C@@H]1C2CC3c4[nH]c5ccccc5c4CCN3CC2CC[C@@H]1O (stereo partly drawn) | -1.07%
COc1cc(C[C@H]2COC(=O)[C@@H]2Cc2ccc(O)c(OC)c2)ccc1O | 3.5% [at 38.5 µM]
CC(C)=CCc1ccc(Oc2c(O)cc(C)cc2CO)c(C(=O)O)c1O | -5.81% [at 38.5 µM]
C[C@@H]1O[C@@H](O[C@@H]2[C@@H](O)[C@H](O[C@@H]3[C@@H](O)[C@@H](O)[C@H](O[C@H]4[C@H](OC(=O)[C@]56CCC(C)(C)C[C@H]5C5=CCC7[C@@]8(C)C[C@H](O)[C@H](O[C@@H]9O[C@H](C(=O)O)[C@@H](O)[C@H](O)[C@H]9O)[C@@](C)(CO)C8[C@H](O)C[C@@]7(C)[C@]5(C)CC6)OC[C@H](O)[C@@H]4O)O[C@H]3C)OC[C@H]2O)[C@H](O)[C@H](O)[C@H]1O (stereo partly drawn) | -21.9% [at 6.55 µM]
CC(=O)OC(CSC1CCC(=O)OC(C)CCC(=O)C1)C(=O)O (stereo not drawn) | -3.9% [at 38.5 µM]
CCC(NC(=O)CC(NC(=O)C(CO)NC(=O)C(CC)NC(=O)c1ccc[nH]1)c1ccccc1)C(=O)O (stereo not drawn) | 1.69% [at 25.3 µM]

Reference: PubChem BioAssay (NCATS)
